# Only some compounds are listed: those with a hit (about 12% of all), similar ones and a draw of the others.
# SARS PLP yeast: SARS-CoV PLP inhibition in yeast; Potency, µM (doses to about 32.9 µM), most hits filed as activators; actives 0.19% (n = 330,000); AID 485353; S. cerevisiae expressing SARS-CoV PLpro, growth rescue; calls by dose curve; also: nearly all actives have a fitted effect of over 55% in size
# Pf growth 96h: inhibits malaria parasite growth, 96 h; P. falciparum luciferase reporter growth, 96 h; Potency, µM (highest dose often 28.7 µM), hits mostly inhibitors; actives 6.9% (n = 320,000); AID 504834
#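 Plates of compound plus infected erythrocytes (2% hematocrit, 0.05% parasitemia final) incubate 96 hours, 37 C, 5% CO2. Detection reagent added; reduced luminescence from the parasites' luciferase reporter flags inhibition.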
# Sm TGR block: blocks Schistosoma mansoni thioredoxin glutathione reductase | Q962Y6 | AID 485364 | Potency, µM (top dose mostly 114 µM), hits mostly inhibitors | actives 3% (n = 360,000) | purified TGR, DTNB reduction, TNB absorbance 405 nm; also: nearly all actives have a fitted effect of over 60% in size
#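 First, TGR (20 nM dispensed) and NADPH were mixed with compound. Second, a 15 min room-temperature incubation followed. Third, further NADPH and then DTNB were added to start the reaction. Finally, TNB absorbance was monitored kinetically.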
# Pf growth 48h: inhibits P. falciparum growth in the first generation, 48 h; P. falciparum luciferase growth in erythrocytes, 48 h; Potency, µM (doses to about 28.7 µM), most hits filed as inhibitors; actives 5.9% (n = 310,000); AID 504832
#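 Firefly luciferase activity from engineered P. falciparum reports growth; inhibitors lower the luminescent signal. Cultures contained 2% hematocrit erythrocytes at 0.1% final parasitemia.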
# A number is an active result; 0 = inactive; ? = inconclusive; - = not tested or not shown; ! = not confirmed by another sample; [ ] = remark or other dose. Unless noted, calls follow the shape of the dose curve; as a rule, active = well fitted curve in the direction sought with a large enough effect; inconclusive = small, poorly fitted or top-dose-only effect, or another doubt; inactive = no such curve, though single readings can be large; an effect the other way counts as inactive or inconclusive.
SMILES,SARS PLP yeast,Pf growth 96h,Sm TGR block,Pf growth 48h
COc1cc(C(=O)NC2CCCC2)c(Br)c(OC)c1OC,0,0,-,0
O=C(NC1CCCC1)C(c1ccc(F)cc1)N(Cc1ccc(Cl)cc1)C(=O)CCl (stereo not drawn),0,?,2.82µM,0
Cc1ccccc1CN1CCC(n2nccc2NC(=O)c2ccc3c(c2)OCO3)CC1,0,9.3µM,0,0
Cc1nn(-c2ccccc2)c2[nH]c(=O)c(CNCc3ccc4c(c3)OCO4)cc12,0,0,?,4.7µM
CCSc1ccc([C@@H]2[C@@H]3C(=O)N(CC)C(=O)[C@@H]3[C@]3(C(=O)OC)CCCN23)cc1,0,?,35µM,10µM
COc1cccc(CCc2nnc(CCC(=O)N3CCN(Cc4ccccn4)CC3)o2)c1,0,0,11.2µM,0
Cc1ccc(S(=O)(=O)c2c(N)n(/N=C/c3ccco3)c3nc4ccccc4nc23)cc1,0,?,0,6.57µM
Cc1ccc(S(=O)(=O)N(C)CC(=O)Nc2nnc(CC(C)C)s2)cc1,0,0,0,0
O=C(CCC(=O)N1CCN(c2ccc(O)cc2)CC1)c1ccc(Br)cc1,0,9.3µM,0,0
O=C1NC2(CCCCCC2)C(=O)N1Cc1ccccc1Br,0,0,0,0
Cc1ccc(-c2cc(C(=O)N/N=C/c3ccccc3O)n[nH]2)o1,0,?,0,5.2µM
COC(=O)c1ccc(C)c(NC(=O)CCSc2ccc(Cl)cc2)c1,0,0,0,0
Cc1ccc(C)c(NC(=O)CN(C)C(=O)c2cccc(N3C(=O)CCC3=O)c2)c1,0,0,0,0
CCN1C(=O)/C(=C\c2ccncc2)SC1=Nc1ccc(C)c(C)c1,0,1.85µM,0,?
COc1ccc(CN2CCNC(=O)C2CC(=O)NCc2cc(C)n(C)n2)c(F)c1 (stereo not drawn),?,?,20µM,0
Cc1c(Br)cc(C(=O)N2CCN(CCO)CC2)c(C)c1C,0,?,0,0
COC(=O)c1ccccc1NC(=O)NCCc1c(C)nn(C)c1C,-,-,0,-
Cc1cc2c(cc1NS(=O)(=O)c1ccc(NC(=O)CC(C)C)cc1)n(C)c(=O)c(=O)n2C,-,-,0,-
O=C(Nc1cccc(Cl)c1)Nc1ccccc1-n1ccnc1,0,12µM,0,?
COc1ccccc1N1CCN(c2ncnc3c2cnn3C)CC1,-,-,0,-
c1ccc(C2CN3CCSC3=N2)cc1 (stereo not drawn),0,1.9µM!,0,2.69µM!
CN1CCN(c2ccccc2NC(=O)c2ccc(-c3ccc(Cl)c(Cl)c3)o2)CC1,0,0,0,0
Cc1ccc(C(=O)Nc2c(-c3cccs3)nc3cc(C)ccn23)cc1,0,0,0,?
CC(=O)N1CCc2c(sc3c2c(=O)n(-c2ccccc2)c(=O)n3Cc2ccccc2Cl)C1,0,12µM,0,?
O=C(Nc1ccc(-c2n[nH]c(=S)o2)cc1)c1ccccc1Cl,0,0,0,0
SMILES,SARS PLP yeast,Pf growth 96h,Sm TGR block,Pf growth 48h
COc1ccc(-c2c(C)nn(-c3ccccc3)c2N)cc1,0,0,0,-
Cc1ccc(NC(=S)NC(=O)c2ccc(Br)o2)c(C)c1,0,13µM,-,0
Nc1c(C(=O)NC2CCCCC2)c2nc3ccccc3nc2n1/N=C/c1ccco1,0,9.28µM,0,0
O=C(c1ccc(-c2ccccc2)cc1)c1ccc([N+](=O)[O-])cc1,0,0,0,0
CC(C)C[C@@H](N)C(=O)O,-,?,-,0
COc1ccc2c(c1)CCc1c(C(=O)N3CCCc4ccccc43)noc1-2,0,0,0,6.6µM
O=C(CN1c2ccc(Br)cc2-c2ccccc2S1(=O)=O)N1CCCCC1,-,-,0,-
Cc1cc(/C=N/NC(=O)c2ccccn2)c(C)n1-c1cccc([N+](=O)[O-])c1,0,4.7µM,0,0
CCOc1ccc(NC(=O)CCn2c(-c3ccc(F)cc3)cc(C(C)=O)c2C)cc1,-,-,0,-
Cc1c(CCOC(=O)C23CC4CC(CC(C4)C2)C3)sc[n+]1CC#N,0,?,4.5µM,?
S=C1NC2=C(CCCC2)C2(CCCCC2)N1,0,0,0,?
COc1cccc(C2c3[nH]c4ccccc4c3CCN2Cc2cnc(C)s2)c1OC (stereo not drawn),0,?,0,2.3µM
Cc1ccccc1C(=O)Nc1ccc(S(=O)(=O)N2CCC(c3nc4ccccc4s3)CC2)cc1,-,-,0,-
COc1ccc(CNC(=O)CN(C(=O)CCC(=O)Nc2ccccn2)c2ccc3c(c2)OCO3)cc1,0,0,0,0
Cc1ccc(CN2COc3ccc4c(C)cc(=O)oc4c3C2)cc1,-,-,0,-
COCCN(Cc1ccco1)C(=O)C1CCCN(c2ncnc3c2nc2n3CCCCC2)C1 (stereo not drawn),0,4.15µM,0,?
Cc1cc(C(=O)N/N=C\c2cc(C(C)(C)C)ccc2O)n[nH]1,?,0,0,12µM
COc1ccc(CN2CCNC(=O)C2CC(=O)NCC2CCOCC2)c(C)c1C (stereo not drawn),0,0,0,0
Cc1cccc(NS(=O)(=O)c2ccc3c(c2)CCN3C(=O)C2CC2)c1C,-,-,0,-
COC(=O)c1c(NC(=O)CSc2nc3ccccc3c(=O)n2-c2ccccc2)sc(C)c1C,0,9.28µM,0,?
Cc1nc2nc(C)c(CCC(=O)NCc3ccccc3)c(C)n2n1,-,-,0,-
O=c1ccc(N=Nc2ccccc2)ccc1O,0,13.1µM,0,10.4µM
CCOc1ccc2nc(NC(=O)C3CCCN(S(=O)(=O)c4c(C)noc4C)C3)sc2c1 (stereo not drawn),0,13µM,0,?
CN(C)c1c(-c2ccccc2)cc(-c2ccccc2)[nH]c1=O,0,0,16µM,0
COc1cc(-c2cc(C(=O)Nc3cccc(C(C)=O)c3)c3ccccc3n2)cc(OC)c1OC,0,0,0,?
SMILES,SARS PLP yeast,Pf growth 96h,Sm TGR block,Pf growth 48h
Cn1c(=O)c2c(nc(NCC3CCCC(CN)C3)n2Cc2ccc(Cl)cc2Cl)n(C)c1=O (stereo not drawn),0,2.94µM,0,2.94µM
CCCS(=O)(=O)n1nc(-c2ccc(C)cc2)cc1N,0,4.65µM,0,-
CCOC(=O)C1=C(Nc2ccccc2)CC(C)(O)C(C(=O)OCC)C1c1ccc(Br)cc1 (stereo not drawn),0,?,0,15µM
Cc1cccc(Cn2c(=O)n(CCCCC(=O)NCc3ccc4c(c3)OCO4)c(=O)c3ccccc32)c1,-,-,0,-
COc1ccccc1N1CCN(CC(O)COc2ccc(C)c(C)c2)CC1 (stereo not drawn),0,0,0,0[0.00184 µM]
COC(=O)c1ccc(C)c(NC(=O)CN(c2ccccc2)S(=O)(=O)N(C)C)c1,0,?,0,0
CN(C)NC(=S)Nc1cccc(Cl)c1,0,0,0,?
O=[N+]([O-])c1ccc2c(c1)nc1n2CCCCC1,0,0,0,0

# Screening results deposited in PubChem BioAssay by National Center for Advancing Translational Sciences (NCATS).
